Activity calls are given as the source filed them. The calls were made as follows: active = hit-call score of the fitted dose curve at least 0.9, where 1 is the maximum; inactive = score below 0.9.
Legend:
[1] = ATG_GLI_CIS: Attagene CIS-FACTORIAL HepG2 Assay for human Zinc Finger Protein GLI1 (AID 2282945); conditions: HepG2, Attagene cis-factorial reporter mRNA, GLI element; actives raise or lower the signal
In short: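 Bidirectional curve fits relative to DMSO, using reporter mRNA levels from RT-PCR plus capillary electrophoresis. Cells were HepG2 transiently carrying cis-regulated reporter constructs, harvested 24 h after dosing.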

[2] = target: Bile acid receptor (Homo sapiens) (UniProt Q96RI1); test: ATG_IR1_CIS: Attagene CIS-FACTORIAL HepG2 Assay for human Nuclear Receptor Subfamily 1 Group H Member 4 (NR1H4), IR1 submotif (AID 2282946); conditions: IR1 reporter transcription, actives raise or lower the signal
Chain of Bile acid receptor (Homo sapiens) (Q96RI1 whole entry, looked up): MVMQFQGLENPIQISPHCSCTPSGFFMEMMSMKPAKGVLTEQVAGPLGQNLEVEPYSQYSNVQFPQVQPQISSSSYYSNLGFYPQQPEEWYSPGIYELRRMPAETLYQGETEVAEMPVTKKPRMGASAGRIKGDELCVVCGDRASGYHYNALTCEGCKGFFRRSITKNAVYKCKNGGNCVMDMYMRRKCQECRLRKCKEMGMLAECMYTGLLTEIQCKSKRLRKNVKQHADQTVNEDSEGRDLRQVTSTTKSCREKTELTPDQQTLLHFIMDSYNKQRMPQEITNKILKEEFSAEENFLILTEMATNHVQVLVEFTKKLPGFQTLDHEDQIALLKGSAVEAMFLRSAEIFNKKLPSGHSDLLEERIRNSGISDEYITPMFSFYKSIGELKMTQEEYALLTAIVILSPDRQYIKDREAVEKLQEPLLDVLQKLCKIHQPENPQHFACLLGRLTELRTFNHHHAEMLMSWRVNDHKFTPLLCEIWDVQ
In short: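 HepG2 cells transiently transfected with multiplexed cis-element reporter units read endogenous transcription factor activity. After 24 h compound exposure, reporter mRNA was quantified by RT-PCR, fluorescent labelling, HpaI digestion and capillary electrophoresis; bidirectional fitting versus DMSO baseline.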

[3] = ATG_GRE_CIS: Attagene CIS-FACTORIAL HepG2 Assay for human Glucocorticoid Response Elements (GRE) (AID 2282947); conditions: HepG2 GRE cis-reporter, Attagene multiplex mRNA; actives raise or lower the signal
In short: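 Reporter transcripts read by RT-PCR with capillary electrophoresis fluorescence after a 24 h chemical exposure of HepG2 cells transiently transfected with multiple cis-element reporter units. Gain or loss fitted against DMSO.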

[4] = ATG_ISRE_CIS: Attagene CIS-FACTORIAL HepG2 Assay for human Interferon Regulatory Factor 1 (IRF1) binding to an Interferon-Stimulated Response Element (ISRE) (AID 2282948); conditions: HepG2 ISRE cis-reporter (Attagene), mRNA transcription readout; actives raise or lower the signal
In short: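 Signal reflects induction or loss of ISRE-linked reporter mRNA in transiently transfected HepG2 cells after a 24 h treatment, detected by fluorescent RT-PCR fragments on capillary electrophoresis and normalised to DMSO.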

[5] = ATG_M_32_CIS: Attagene CIS-FACTORIAL HepG2 Assay for M32 Transcription Factor (Internal Marker) (AID 2282949); conditions: HepG2 Attagene cis-factorial M32 reporter, mRNA; actives raise or lower the signal;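 also: background control marker of the multiplexed CIS panel rather than a real target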
In short: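 HepG2 human liver cells transiently transfected with cis-promoter-driven multiple reporter transcription units, dosed 24 h. Reporter mRNA quantified by RT-PCR, FAM-labelled primer extension, HpaI digest and capillary electrophoresis; bidirectional fit versus DMSO baseline.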

[6] = ATG_M_06_CIS: Attagene CIS-FACTORIAL HepG2 Assay for M06 Transcription Factor (Internal Marker) (AID 2282950); conditions: HepG2 Attagene CIS-FACTORIAL M06 internal marker reporter; actives raise or lower the signal
In short: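 Internal background marker within multiplexed cis-reporter HepG2 system. Cells transiently transfected, dosed 24 h; reporter mRNA measured by RT-PCR, HpaI digestion and capillary electrophoresis. Bidirectional fit relative to DMSO.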

[7] = target: Hypoxia-inducible factor 1-alpha (Homo sapiens) (UniProt Q16665); test: ATG_HIF1a_CIS: Attagene CIS-FACTORIAL HepG2 Assay for human Hypoxia Inducible Factor 1 (HIF1A) (AID 2282951); conditions: HepG2 Attagene cis-factorial HIF1a reporter transcription; actives raise or lower the signal
Chain of Hypoxia-inducible factor 1-alpha (Homo sapiens) (Q16665 whole entry, looked up): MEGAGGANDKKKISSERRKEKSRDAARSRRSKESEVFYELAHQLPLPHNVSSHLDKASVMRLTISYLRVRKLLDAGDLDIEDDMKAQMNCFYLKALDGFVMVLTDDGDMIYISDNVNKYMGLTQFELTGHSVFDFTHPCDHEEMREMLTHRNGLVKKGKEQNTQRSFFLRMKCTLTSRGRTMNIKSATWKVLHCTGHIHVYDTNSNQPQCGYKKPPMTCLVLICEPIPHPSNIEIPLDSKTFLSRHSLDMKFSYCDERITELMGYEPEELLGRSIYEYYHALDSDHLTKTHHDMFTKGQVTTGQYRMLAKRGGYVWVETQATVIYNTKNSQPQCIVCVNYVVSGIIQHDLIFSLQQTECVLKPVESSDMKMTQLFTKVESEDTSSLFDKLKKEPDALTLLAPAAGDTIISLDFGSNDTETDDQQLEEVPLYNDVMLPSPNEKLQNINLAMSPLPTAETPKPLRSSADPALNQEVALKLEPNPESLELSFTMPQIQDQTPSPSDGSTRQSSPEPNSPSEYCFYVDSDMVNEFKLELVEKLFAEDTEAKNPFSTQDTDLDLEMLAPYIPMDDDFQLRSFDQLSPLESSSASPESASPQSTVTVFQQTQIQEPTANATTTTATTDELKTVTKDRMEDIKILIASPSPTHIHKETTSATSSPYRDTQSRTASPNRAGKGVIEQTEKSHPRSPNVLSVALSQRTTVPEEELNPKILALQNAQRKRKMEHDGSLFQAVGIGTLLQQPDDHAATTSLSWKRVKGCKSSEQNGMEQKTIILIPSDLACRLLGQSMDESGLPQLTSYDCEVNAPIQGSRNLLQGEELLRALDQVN
In short: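 Fluorescence intensity of capillary-separated, 6-FAM-labelled reporter amplicons gives mRNA induction in HepG2 cells carrying transfected cis-promoter reporter units; cells exposed 24 h, responses fitted up or down from DMSO.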

[8] = target: Hepatocyte nuclear factor 6 (Homo sapiens) (UniProt Q9UBC0); test: ATG_HNF6_CIS: Attagene CIS-FACTORIAL HepG2 Assay for human Hepatocyte Nuclear Factor 6 (HNF6) (AID 2282952); conditions: HepG2 Attagene cis-factorial HNF6 reporter transcription; actives raise or lower the signal
Chain of Hepatocyte nuclear factor 6 (Homo sapiens) (Q9UBC0 whole entry, looked up, the tested form may be a part): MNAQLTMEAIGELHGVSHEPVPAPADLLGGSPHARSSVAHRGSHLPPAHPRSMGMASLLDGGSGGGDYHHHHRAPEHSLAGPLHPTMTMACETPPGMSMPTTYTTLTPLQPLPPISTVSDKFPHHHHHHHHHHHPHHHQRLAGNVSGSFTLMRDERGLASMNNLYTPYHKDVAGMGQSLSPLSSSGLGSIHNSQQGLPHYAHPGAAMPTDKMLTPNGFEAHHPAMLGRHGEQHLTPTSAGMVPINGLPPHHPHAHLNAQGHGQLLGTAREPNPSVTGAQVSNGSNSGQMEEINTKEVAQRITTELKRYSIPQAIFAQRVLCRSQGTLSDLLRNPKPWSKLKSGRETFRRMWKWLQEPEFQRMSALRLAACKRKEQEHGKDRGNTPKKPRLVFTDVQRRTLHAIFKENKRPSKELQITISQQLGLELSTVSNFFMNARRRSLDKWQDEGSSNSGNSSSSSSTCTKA
In short: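 Twenty-four-hour chemical treatment of reporter-transfected HepG2 cells precedes RNA isolation, DNase-treated reverse transcription and PCR of reporter sequences. Labelled fragments are sized by capillary electrophoresis and fitted bidirectionally versus DMSO.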

[9] = target: Heat shock factor protein 1 (Homo sapiens) (UniProt Q00613); test: ATG_HSE_CIS: Attagene CIS-FACTORIAL HepG2 Assay for human Heat Shock Transcription Factor 1 (HSE) (AID 2282953); conditions: HepG2 HSE cis-reporter, Attagene RNA transcription; actives raise or lower the signal
Chain of Heat shock factor protein 1 (Homo sapiens) (Q00613 whole entry, looked up): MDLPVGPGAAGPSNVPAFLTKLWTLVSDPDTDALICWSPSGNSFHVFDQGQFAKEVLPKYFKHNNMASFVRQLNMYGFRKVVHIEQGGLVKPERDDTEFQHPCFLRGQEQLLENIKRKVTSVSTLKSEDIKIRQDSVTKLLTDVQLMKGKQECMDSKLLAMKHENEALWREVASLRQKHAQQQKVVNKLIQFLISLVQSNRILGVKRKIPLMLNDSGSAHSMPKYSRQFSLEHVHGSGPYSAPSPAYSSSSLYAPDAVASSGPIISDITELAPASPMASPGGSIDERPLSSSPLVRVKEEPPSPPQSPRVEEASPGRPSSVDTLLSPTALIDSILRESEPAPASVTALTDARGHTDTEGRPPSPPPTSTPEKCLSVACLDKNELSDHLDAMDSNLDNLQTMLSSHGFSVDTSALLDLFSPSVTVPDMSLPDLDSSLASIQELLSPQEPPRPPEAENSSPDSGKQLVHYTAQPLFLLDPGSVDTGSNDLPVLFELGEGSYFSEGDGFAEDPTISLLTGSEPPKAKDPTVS
In short: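 HepG2 cells transfected with cis-promoter reporter units sensing endogenous transcription factor activity; reporter mRNA quantified 24 h post-dose by RT-PCR and capillary electrophoresis of 6-FAM-labelled products. Bidirectional fitting against DMSO.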

[10] = ATG_MRE_CIS: Attagene CIS-FACTORIAL HepG2 Assay for human Metal Responsive Element (MRE) (AID 2282954); conditions: HepG2 MRE cis-reporter transcription, Attagene multiplex; actives raise or lower the signal
In short: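 Endogenous MRE-dependent transcription read as reporter mRNA in transiently transfected human HepG2 cells at 24 h. RNA reverse-transcribed, PCR-amplified, labelled and resolved by capillary electrophoresis; gain or loss relative to DMSO.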

[11] = target: Paired box protein Pax-6 (Homo sapiens) (UniProt P26367); test: ATG_Pax6_CIS: Attagene CIS-FACTORIAL HepG2 Assay for human Paired Box 6 (PAX6) (AID 2282956); conditions: HepG2 CIS-FACTORIAL PAX6 reporter transcription, RNA readout; actives raise or lower the signal
Chain of Paired box protein Pax-6 (Homo sapiens) (P26367 whole entry, looked up): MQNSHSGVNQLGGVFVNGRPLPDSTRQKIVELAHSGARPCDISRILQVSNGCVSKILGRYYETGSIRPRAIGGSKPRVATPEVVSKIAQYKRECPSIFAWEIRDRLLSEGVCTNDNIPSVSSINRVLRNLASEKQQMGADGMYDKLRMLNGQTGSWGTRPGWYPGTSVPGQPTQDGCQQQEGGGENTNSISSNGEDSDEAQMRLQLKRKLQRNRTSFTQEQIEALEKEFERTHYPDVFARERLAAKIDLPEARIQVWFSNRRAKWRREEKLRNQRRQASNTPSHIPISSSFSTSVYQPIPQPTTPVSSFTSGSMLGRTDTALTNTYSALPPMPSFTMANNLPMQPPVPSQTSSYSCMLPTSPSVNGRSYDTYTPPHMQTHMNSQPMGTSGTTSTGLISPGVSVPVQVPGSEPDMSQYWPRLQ
In short: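 Values derive from bidirectional curve fitting of reporter mRNA signal relative to DMSO. HepG2 cells bearing transfected cis-regulated MRTUs were exposed for 24 h; transcripts were read by RT-PCR and capillary electrophoresis.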

[12] = ATG_PXRE_CIS: Attagene CIS-FACTORIAL HepG2 Assay for human Pregnane X Receptor Element (PXRE) (AID 2282957); conditions: HepG2 Attagene CIS-FACTORIAL PXRE reporter, mRNA; actives raise or lower the signal
In short: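 Bidirectional activity, baselined to DMSO, derived from reporter mRNA fluorescence (RT-PCR plus capillary electrophoresis) in HepG2 cells bearing cis-promoter reporter units, 24 h exposure.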

[13] = ATG_PPRE_CIS: Attagene CIS-FACTORIAL HepG2 Assay for human Peroxisome Proliferator-activated Response Element (PPRE) (AID 2282958); conditions: HepG2 PPRE cis-element reporter, Attagene transcription factor profiling; actives raise or lower the signal
In short: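 In this cell-based multiplex, a PPRE cis element drives a reporter sequence in transiently transfected HepG2 cells. Following 24 h treatment, labeled cDNA amplicons are sized and quantified by capillary electrophoresis, with DMSO defining baseline.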

[14] = ATG_RORE_CIS: Attagene CIS-FACTORIAL HepG2 Assay for human RAR-related Orphan Receptor Element (RORE) (AID 2282959); conditions: HepG2 Attagene cis-factorial RORE reporter, mRNA; actives raise or lower the signal
In short: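 Endogenous factor activity at a cis response element is read as reporter transcript levels in HepG2 cells, 24 h post-dose. Transcripts are quantified by RT-PCR with capillary electrophoresis, and data fitted in both directions against DMSO.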

[15] = ATG_Sox_CIS: Attagene CIS-FACTORIAL HepG2 Assay for human SRY-box transcription factor (SOX) (AID 2282960); conditions: HepG2 Attagene cis-factorial SOX reporter, mRNA; actives raise or lower the signal
In short: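 Measures mRNA induction of a SOX1-associated reporter in HepG2 after 24 h dosing. Fluorescently labelled RT-PCR fragments are separated by capillary electrophoresis, and gain or loss relative to DMSO control is fitted.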

[16] = target: Transcription factor Sp1 (Homo sapiens) (UniProt P08047); test: ATG_Sp1_CIS: Attagene CIS-FACTORIAL HepG2 Assay for human Specificity Protein 1 (Sp1) (AID 2282961); conditions: HepG2 Sp1 cis-reporter transcription, actives raise or lower the signal
Chain of Transcription factor Sp1 (Homo sapiens) (P08047 whole entry, looked up): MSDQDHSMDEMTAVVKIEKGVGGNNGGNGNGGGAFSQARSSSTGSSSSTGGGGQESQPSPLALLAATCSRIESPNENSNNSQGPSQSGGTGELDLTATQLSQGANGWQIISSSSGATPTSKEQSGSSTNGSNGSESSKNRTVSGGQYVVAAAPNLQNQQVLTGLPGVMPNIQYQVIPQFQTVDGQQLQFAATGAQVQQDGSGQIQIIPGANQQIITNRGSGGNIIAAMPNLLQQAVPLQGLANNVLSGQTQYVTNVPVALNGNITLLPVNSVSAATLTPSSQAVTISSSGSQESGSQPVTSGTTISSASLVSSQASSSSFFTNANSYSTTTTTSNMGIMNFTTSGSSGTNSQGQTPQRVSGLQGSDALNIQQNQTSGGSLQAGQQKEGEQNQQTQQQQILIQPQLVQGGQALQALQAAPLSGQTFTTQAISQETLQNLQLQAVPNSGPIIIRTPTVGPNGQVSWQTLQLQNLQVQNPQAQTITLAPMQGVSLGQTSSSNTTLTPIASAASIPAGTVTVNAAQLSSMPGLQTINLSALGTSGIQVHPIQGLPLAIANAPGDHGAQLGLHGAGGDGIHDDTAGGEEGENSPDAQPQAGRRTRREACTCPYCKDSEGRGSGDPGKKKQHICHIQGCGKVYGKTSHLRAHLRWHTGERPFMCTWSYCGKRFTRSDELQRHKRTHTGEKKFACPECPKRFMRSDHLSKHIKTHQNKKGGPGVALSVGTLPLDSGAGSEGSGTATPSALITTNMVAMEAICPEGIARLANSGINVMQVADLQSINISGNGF
In short: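 Cells: HepG2, transiently transfected with cis-regulated multiplexed reporters. Exposure: 24 h. Detection: reporter transcripts amplified, fluorescently labeled, restriction-digested and sized by capillary electrophoresis. Analysis: bidirectional fit relative to DMSO.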

[17] = ATG_SREBP_CIS: Attagene CIS-FACTORIAL HepG2 Assay for human Sterol Regulatory Element Binding (SREBP) (AID 2282962); conditions: HepG2 Attagene cis-factorial SREBP reporter, mRNA; actives raise or lower the signal
In short: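 Values derive from bidirectional curve fitting with DMSO as baseline. The underlying measurement is reporter mRNA from cis-element-regulated units in transiently transfected HepG2, quantified by RT-PCR and capillary electrophoresis after 24 h exposure.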

[18] = target: Signal transducer and activator of transcription 3 (Homo sapiens) (UniProt P40763); test: ATG_STAT3_CIS: Attagene CIS-FACTORIAL HepG2 Assay for human Signal Transducer and Activator of Transcription 3 (STAT3) (AID 2282963); conditions: HepG2, Attagene cis-factorial STAT3 reporter transcription; actives raise or lower the signal
Chain of Signal transducer and activator of transcription 3 (Homo sapiens) (P40763 whole entry, looked up): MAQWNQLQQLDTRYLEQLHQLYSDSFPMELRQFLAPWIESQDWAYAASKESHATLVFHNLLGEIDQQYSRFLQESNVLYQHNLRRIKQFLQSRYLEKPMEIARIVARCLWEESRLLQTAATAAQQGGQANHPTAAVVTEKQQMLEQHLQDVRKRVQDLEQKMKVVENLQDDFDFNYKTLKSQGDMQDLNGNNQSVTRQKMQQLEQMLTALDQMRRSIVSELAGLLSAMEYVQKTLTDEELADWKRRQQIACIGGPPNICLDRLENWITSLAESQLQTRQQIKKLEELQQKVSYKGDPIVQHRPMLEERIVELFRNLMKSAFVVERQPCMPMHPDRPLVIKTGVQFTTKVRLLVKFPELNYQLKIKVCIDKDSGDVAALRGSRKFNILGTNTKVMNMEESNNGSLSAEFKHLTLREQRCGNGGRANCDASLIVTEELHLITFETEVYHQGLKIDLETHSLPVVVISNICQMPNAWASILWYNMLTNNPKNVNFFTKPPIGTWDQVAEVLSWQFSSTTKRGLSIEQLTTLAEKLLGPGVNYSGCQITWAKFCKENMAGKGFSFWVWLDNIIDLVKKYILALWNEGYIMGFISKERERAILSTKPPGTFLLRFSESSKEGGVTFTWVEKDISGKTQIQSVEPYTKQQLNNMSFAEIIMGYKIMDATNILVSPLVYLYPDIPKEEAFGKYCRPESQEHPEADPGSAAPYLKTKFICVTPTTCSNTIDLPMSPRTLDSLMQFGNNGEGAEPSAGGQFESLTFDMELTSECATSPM
In short: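 Readout is reporter transcript quantified by RT-PCR and capillary electrophoresis, with 6-FAM primer extension and HpaI digestion. Total RNA is taken 24 h after dosing transiently transfected HepG2 carrying cis-regulated reporter units. Bidirectional fit against DMSO.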

[19] = ATG_TA_CIS: Attagene CIS-FACTORIAL HepG2 Assay for human TA Basal Promoter (AID 2282964); conditions: HepG2 Attagene CIS-factorial TA basal promoter reporter; actives raise or lower the signal
In short: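 HepG2 cells transiently transfected with multiple reporter units under cis promoter elements, reporting endogenous transcription factor activity; this endpoint tracks the TA basal promoter as background control. Reporter mRNA after 24 h dosing measured by RT-PCR/capillary electrophoresis; bidirectional fits versus DMSO.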

[20] = ATG_PBREM_CIS: Attagene CIS-FACTORIAL HepG2 Assay for human Phenobarbital-responsive Enhancer Module (PBREM) (AID 2282955); conditions: HepG2 PBREM cis-reporter, Attagene multiplexed transcription; actives raise or lower the signal
In short: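 Cells were transfected with cis-element reporter units and treated for 24 h, after which RNA was extracted and reporter transcripts measured by RT-PCR and capillary electrophoresis.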

Measured: AC50

F[Si-2](F)(F)(F)(F)F
not listed: [20]
inactive: all other assays above

O=C(F)C1(F)C(F)(F)C(F)(F)C(F)(F)C(F)(F)C1(F)F
not listed: [12] | [20]
inactive: all other assays above

C=CCOC(=O)CC(C)C
inactive: all assays above

O=S(=O)(Cl)C(F)(F)C(F)(F)C(F)(F)C(F)(F)C(F)(F)C(F)(F)C(F)(F)C(F)(F)F
active: [12] 28300 nM | [13] 36600 nM
not listed: [16]
inactive: all other assays above

CCOCN(C(=O)CS(=O)(=O)O)c1c(C)cccc1CC
active: [12] 42000 nM
not listed: [16] | [17]
inactive: all other assays above

Nc1cccnc1N
inactive: all assays above

O=C(O)C(F)(F)C(F)(F)C(F)(F)OC(F)(F)F
not listed: [12]
inactive: all other assays above

CC(C)OC(=O)COc1ccc(Cl)cc1Cl
active: [12] 68800 nM
not listed: [16] | [17]
inactive: all other assays above

CC1=CCC2C(=O)OC(=O)C2C1 (stereo not given)
not listed: [17]
inactive: all other assays above

Cc1cc(=O)[nH]c(C(C)C)n1
not listed: [16]
inactive: all other assays above

O=C1C=CC(=O)N1c1ccccc1
inactive: all assays above

CCN=C1C=CC(=C(c2ccc(N(CC)CC)cc2)c2ccc(N(CC)CC)cc2)c2ccccc21
active: [1] 5550 nM | [2] 911 nM | [4] 916 nM | [7] 1100 nM | [9] 1010 nM | [10] 1030 nM | [20] 47.8 nM | [11] 1780 nM | [12] 1230 nM | [14] 68 nM | [15] 76.2 nM | [19] 1230 nM
inactive: [3] | [5] | [6] | [8] | [13] | [16] | [18]

CO[Si](C)(CCC(F)(F)C(F)(F)C(F)(F)C(F)(F)C(F)(F)C(F)(F)F)OC
not listed: [16] | [20]
inactive: all other assays above

CC1=CCC(=O)O1
active: [12] 26700 nM
not listed: [16] | [17] | [20]
inactive: all other assays above

CCCCCCCCCCCCCCCCC
not listed: [12] | [16] | [17]
inactive: all other assays above

— PubChem BioAssay (EPA / NIEHS)
